The target in assay [1] is Retinoic acid receptor RXR-alpha (Homo sapiens) (UniProt P19793). Put plainly: OT_NURR1_NURR1RXRa_1440: Odyssey Thera (OT) 24-hour HEK293T Protein Complementation Assay for Nurr1/retinoid X receptor (RXR) (AID 2283386). In a few lines:
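Fluorescence PCA read-out; HEK293T; 24 h post-dose; bait/prey fused to reporter fragments; gain-of-signal fit vs DMSO negative control.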

Assay [2] concerns the target Peroxisome proliferator-activated receptor gamma (Homo sapiens) (UniProt P37231). Briefly: OT_PPARg_PPARgSRC1_0480: Odyssey Thera (OT) 8-hour Protein-Complementation Assay for Peroxisome Proliferator-activated Receptor Gamma / SRC-1 Co-activator (AID 2283387). In a few lines:
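Read-out: 488 nm N/C fluorescence ratio from complemented Venus YFP fragments, ≥350 cells per image, gain-of-signal fitted against DMSO baseline. Fusions of PPARg/SRC-1 with IFP1/IFP2 expressed transiently in HEK293T; compounds applied 8 h.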

Assay [3] shares this target. Briefly: OT_PPARg_PPARgSRC1_1440: Odyssey Thera (OT) 24-hour Protein-Complementation Assay for Peroxisome Proliferator-activated Receptor Gamma/ SRC-1 Co-activator (AID 2283388). Summed up:
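HEK293T transiently transfected with PPARg/SRC-1 split-Venus YFP fusions 48 h before dosing, then treated 24 h at 37C. Fixed cells imaged; nuclear/cytoplasmic 488 nm fluorescence ratio, gain of signal versus DMSO.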

Assay [4] is described as follows: CEETOX_H295R_11DCORT: CeeTox H295R High-throughput Steroidogenesis Assay for 11-Deoxycortisol (11DCORT) (AID 2283432; active means hit-call score of the fitted dose curve at least 0.9, where 1 is the maximum; inactive means score below 0.9;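 on AC50: 11-deoxycortisol secreted into the medium measured by LC-MS/MS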). Conditions: actives raise or lower the signal. Summed up: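 H295R cells; 10 uM forskolin prestim 48 h; compound in 0.1% DMSO 48 h; media extracted with MTBE; 11-deoxycortisol by LC-MS/MS, 7-point standard curve; gain/loss vs DMSO baseline; viability by MTT in same wells.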

Assay [5] in a line: CEETOX_H295R_OHPREG: CeeTox H295R High-throughput Steroidogenesis Assay for OH-Pregnenolone (OHPREG) (AID 2283434; active means hit-call score of the fitted dose curve at least 0.9, where 1 is the maximum; inactive means score below 0.9). The following applies: actives raise or lower the signal. In a few lines:
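H295R, 10 uM forskolin pre-stim 48 h; test chemical 48 h, 0.1% DMSO final. MTBE extraction, reverse-phase C18 HPLC-ESI+ MS/MS of medium. Gain/loss vs DMSO; viability by MTT in same wells.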

Assay [6] can be described thus: CEETOX_H295R_OHPROG: CeeTox H295R High-throughput Steroidogenesis Assay for OH-Progesterone (OHPROG) (AID 2283435; active means hit-call score of the fitted dose curve at least 0.9, where 1 is the maximum; inactive means score below 0.9;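 on AC50: 17alpha-hydroxyprogesterone secreted into medium measured by HPLC-MS/MS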). The following applies: actives raise or lower the signal. In a few lines: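 HPLC-MS/MS quantification of 17alpha-hydroxyprogesterone secreted by H295R cells after 48 h chemical exposure, following 48 h 10 uM forskolin prestimulation. Gain or loss of signal fitted relative to DMSO. Viability checked by MTT in the same wells.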

Assay [7] can be described thus: CEETOX_H295R_CORTIC: CeeTox H295R High-throughput Steroidogenesis Assay for Corticosterone (CORTIC) (AID 2283437; active means hit-call score of the fitted dose curve at least 0.9, where 1 is the maximum; inactive means score below 0.9;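 further: corticosterone secreted into medium quantified by mass spectrometry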). The following applies: actives raise or lower the signal. Summed up:
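48 h forskolin (10 uM) prestim, then 48 h chemical exposure, final DMSO 0.1%. Readout: corticosterone in medium by LC-MS/MS after MTBE extraction. Gain/loss fit vs DMSO; MTT viability in same wells.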

Assay [8] is described as follows: CEETOX_H295R_CORTISOL: CeeTox H295R High-throughput Steroidogenesis Assay for Cortisol (AID 2283438; active means hit-call score of the fitted dose curve at least 0.9, where 1 is the maximum; inactive means score below 0.9;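 further: cortisol secreted into medium quantified by LC-MS/MS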). Conditions: actives raise or lower the signal. In a few lines:
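Read-out: cortisol in culture medium by reverse-phase C18 HPLC with ESI-positive tandem MS, after MTBE liquid-liquid extraction. Cells: human adrenal H295R, forskolin-primed (10 uM, 48 h) before 48 h chemical exposure in 0.1% DMSO.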

The nature of assay [9]: CEETOX_H295R_DOC: CeeTox H295R High-throughput Steroidogenesis Assay for DOC (AID 2283439; active means hit-call score of the fitted dose curve at least 0.9, where 1 is the maximum; inactive means score below 0.9). The following applies: actives raise or lower the signal. In a few lines:
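Human adrenocortical H295R cells, passages up to 10, received 10 uM forskolin for 48 h before chemical addition. After another 48 h exposure in 0.1% DMSO, secreted DOC was measured by LC-MS/MS, with gain or loss fitted against DMSO controls.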

The nature of assay [10]: CEETOX_H295R_ANDR: CeeTox H295R High-throughput Steroidogenesis Assay for Androstenedione (ANDR) (AID 2283436; active means hit-call score of the fitted dose curve at least 0.9, where 1 is the maximum; inactive means score below 0.9;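 further: human H295R adrenal cells exposed for 48 h with androstenedione measured in medium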). Conditions: actives raise or lower the signal. In a few lines: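 48 h chemical exposure, H295R cells, DMEM/F12 + ITS+ and Nu-Serum. Medium androstenedione: MTBE extraction, C18 reverse-phase HPLC, ESI+ MS/MS. Fit bidirectional vs DMSO; MTT viability in same wells.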

This is an account of results in PubChem BioAssay (EPA / NIEHS).

SMILES strings stand for the structures. Records with an inconclusive call do not appear. The source made the active and inactive calls. How the source made its calls, unless noted: active means hit-call score of the fitted dose curve at least 0.9, where 1 is the maximum; inconclusive means response in the unintended direction; inactive means score below 0.9.

Retinoic acid receptor RXR-alpha (Homo sapiens), sequence (P19793 whole entry, looked up, the tested form may be a part): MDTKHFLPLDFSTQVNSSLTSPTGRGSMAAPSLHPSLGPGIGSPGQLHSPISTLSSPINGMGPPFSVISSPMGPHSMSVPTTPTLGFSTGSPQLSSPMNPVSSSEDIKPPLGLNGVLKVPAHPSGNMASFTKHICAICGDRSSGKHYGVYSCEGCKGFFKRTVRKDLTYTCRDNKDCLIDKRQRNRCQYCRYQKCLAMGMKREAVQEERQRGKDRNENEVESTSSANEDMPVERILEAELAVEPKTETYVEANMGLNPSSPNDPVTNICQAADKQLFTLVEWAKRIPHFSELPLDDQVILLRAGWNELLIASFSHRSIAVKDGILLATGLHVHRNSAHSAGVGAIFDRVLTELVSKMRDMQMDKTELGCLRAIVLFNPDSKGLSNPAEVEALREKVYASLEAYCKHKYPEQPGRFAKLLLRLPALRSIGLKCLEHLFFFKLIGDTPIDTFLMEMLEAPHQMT
Peroxisome proliferator-activated receptor gamma (Homo sapiens), sequence (P37231 whole entry, looked up, the tested form may be a part): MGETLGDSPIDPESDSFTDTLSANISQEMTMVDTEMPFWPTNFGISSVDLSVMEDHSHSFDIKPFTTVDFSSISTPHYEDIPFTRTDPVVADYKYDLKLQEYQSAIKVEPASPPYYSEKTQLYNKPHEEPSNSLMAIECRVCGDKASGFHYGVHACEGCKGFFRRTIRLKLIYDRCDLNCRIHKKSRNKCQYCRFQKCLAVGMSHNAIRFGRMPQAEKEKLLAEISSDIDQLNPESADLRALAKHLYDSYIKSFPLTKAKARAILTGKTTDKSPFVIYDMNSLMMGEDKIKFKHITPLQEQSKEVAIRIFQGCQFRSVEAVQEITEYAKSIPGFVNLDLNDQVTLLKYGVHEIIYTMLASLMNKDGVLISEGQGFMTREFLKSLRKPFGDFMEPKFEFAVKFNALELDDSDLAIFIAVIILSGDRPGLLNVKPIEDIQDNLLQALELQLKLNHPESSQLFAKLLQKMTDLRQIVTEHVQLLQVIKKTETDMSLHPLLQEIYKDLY

In the case of `C=CCc1ccc(OC)cc1`, the call in assay [1], in assay [2] and in assay [3] was inactive.

`O=C1C2(Cl)C3(Cl)C4(Cl)C(Cl)(Cl)C5(Cl)C3(Cl)C1(Cl)C5(Cl)C24Cl` (stereo not drawn): the molecule was called inactive in assay [2] and in assay [3].

Usually AC50 stands for the midpoint of the concentration-response curve, whichever way the signal moves. As for `C[C@]12CC[C@H](O)CC1=CC[C@@H]1[C@@H]2CC[C@]2(C)C(=O)CC[C@@H]12`, the molecule was classed as inactive in [1], in [3], in [7] and in assay [9]. In addition, the concentration at half-maximal activity (AC50) in assay [4] is 41.1 µM (active); in assay [5], 14.1 µM (active); in [6], 1.13 µM (active); in [8], 7.72 µM (active).

In the case of `O=S(=O)(c1ccc(Cl)cc1)c1ccc(Cl)cc1`, the call in [1], in assay [2] and in assay [3] was inactive.

On to `O=C(O)C(Cl)(Cl)Cl`, for which the call in assay [1], in assay [2] and in assay [3] was inactive.

`CC(=O)C=C(C)C`: the molecule was classed as inactive in [1], in [2] and in [3].

Regarding `CC(C)c1cccc(C(C)C)c1O`, the molecule was called inactive in [1] and in [3].

For `CC1(C)CCC(Cc2ccc(Cl)cc2)C1(O)Cn1cncn1` (stereo not drawn), the molecule was called inactive in assay [1], in assay [2] and in assay [3]. Besides, the figures for the concentration at half-maximal activity (AC50) in [5] and in assay [6] were 0.143 µM (active) and 0.0959 µM (active), respectively.

For the molecule `O=C(OC1CCCCC1)c1ccccc1C(=O)OC1CCCCC1`, the molecule was classed as inactive in assay [2] and in assay [3].

Regarding `ClC(Cl)=C(Cl)C(Cl)=C(Cl)Cl`, the outcome in [1], in assay [2] and in assay [3] was inactive.

For `COP(=O)(OC)OC`, the molecule was called inactive in [1], in assay [2] and in assay [3].

`O=C(O)C(F)(F)C(F)(F)C(F)(F)C(F)(F)C(F)(F)C(F)(F)F`: the molecule was classed as inactive in assay [1], in assay [2] and in assay [3].

In the case of `ClC1(Cl)C2(Cl)C3(Cl)C4(Cl)C(Cl)(Cl)C5(Cl)C3(Cl)C1(Cl)C5(Cl)C24Cl` (stereo not drawn), the molecule was called inactive in assay [1], in [2] and in assay [3].

As for `COP(=S)(OC)Oc1ccc(Sc2ccc(OP(=S)(OC)OC)cc2)cc1`, the molecule was classed as inactive in assay [2] and in assay [3].

Consider `BrCCBr`, for which the molecule was called inactive in assay [1], in [2] and in assay [3].

`O=[N+]([O-])c1ccc(O)c([N+](=O)[O-])c1`: the molecule was called inactive in assay [2] and in assay [3].

Regarding `COP(=O)(OC)O/C(=C\Cl)c1cc(Cl)c(Cl)cc1Cl`, the result in [1], in assay [2], in [3], in [5], in [6] and in assay [10] was inactive.

For `O=C(Cc1ccccc1)c1ccccc1`, the call in assay [1], in [4], in assay [5], in assay [7], in [8] and in [9] was inactive. In addition, in assay [6], the AC50 was 43.6 µM (active).

Take `CCC[CH2][Sn]([CH2]CCC)([CH2]CCC)[O]C(=O)c1ccccc1`: the molecule was called inactive in assay [1] and in assay [2]. Further, the concentration at half-maximal activity (AC50) in [3] was 0.0331 µM (active).

For `COc1ccc(C=O)cc1`, the molecule was called inactive in [2] and in [3].

With `CNC(=O)O/N=C/C(C)(C)S(C)=O` (stereo not drawn), the molecule was called inactive in assay [1], in assay [2] and in assay [3].

Regarding `O=C(NCO)NCO`, the molecule was classed as inactive in [1], in assay [2] and in assay [3].

`Oc1ccc(-c2ccccc2)cc1`: the AC50 in assay [1] is 50 µM (active); in assay [4] it was 87.6 µM (active); in [5], 74.2 µM (active); in assay [6] it was 13.1 µM (active); in [7], 14 µM (active). Further, the molecule was called inactive in assay [2], in assay [3], in assay [8] and in [9].

Consider `NNC(=S)NN`, for which the molecule was classed as inactive in [1], in assay [2] and in [3]. Moreover, the AC50 in assay [5] and in [6] was 50 µM (active) in each case.

Turning to `Fc1ccc(C2(Cn3cncn3)OC2c2ccccc2Cl)cc1` (stereo not drawn), the molecule was classed as inactive in assay [1], in assay [2], in assay [3] and in [7]. Also, the AC50 is 7.55 µM (active) in [4]; 0.645 µM (active) in assay [5]; 2.06 µM (active) in assay [6]; 3.04 µM (active) in assay [8]; 2.08 µM (active) in [9].

Consider `CC12CC1(C)C(=O)N(c1cc(Cl)cc(Cl)c1)C2=O` (stereo not drawn), for which the outcome in [1], in [2], in assay [3], in assay [4], in assay [5] and in assay [8] was inactive. Also, in assay [9], the result was inactive. The values for the half-maximal activity concentration (AC50) in [6], in assay [10] and in assay [7] were 20.9 µM (active), 30.9 µM (active) and 14.1 µM (active), respectively.

On to `CN(CCCC(=O)c1cccnc1)N=O`, for which the outcome in [10] was inactive.
